Rac1 act GTP bind = modulators of GTP binding to human Rac1 activated mutant; P63000; GST-Rac1 activated beads, fluorescent GTP binding, flow cytometry; actives lie on both sides; 100% means binding = to untreated wells; percent activity (GTP binding), % at 10 µM; 190,000 tested, 0.11% active; AID 764;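 active means GTP binding at least 20 percentage points away from the 100% baseline, in either direction, so actives lie on both sides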
Rab7 wt GTP bind = alters GTP binding to wildtype dog Rab7. 190,000 tested, 0.055% active. AID 758. GST-Rab7 beads, fluorescent GTP binding, flow cytometry; actives lie on both sides; untreated = 100%, excess cold GTP = 0%. GTP binding activity (percent of control), % at 10 µM;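 active means fluorescent GTP binding to Rab7 beads changed by at least 20 points from the 100% baseline, either direction, mostly lower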;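 further: median green fluorescence of bound Bodipy-FL-GTP per Rab7 bead population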
HRas wt GTP bind = modulators of GTP binding to human HRas wildtype; P01112; GST-Ras wt beads, Bodipy-FL-GTP binding, flow cytometry; actives lie on both sides; GTP binding activity, % at 10 µM; 190,000 tested, 0.14% active;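 active means GTP binding activity at least 20% away from the 100% baseline, either lowered as inhibitor or raised as activator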;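 further: 0% = unlabeled GTP competition control and 100% = no-compound control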
Target sequence (P01112 whole entry, looked up): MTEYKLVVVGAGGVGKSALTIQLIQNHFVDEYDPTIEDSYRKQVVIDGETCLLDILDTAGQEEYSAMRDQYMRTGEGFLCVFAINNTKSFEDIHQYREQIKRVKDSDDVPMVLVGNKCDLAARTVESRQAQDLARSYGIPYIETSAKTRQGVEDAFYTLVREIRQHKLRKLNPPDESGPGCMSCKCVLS
Cdc42 wt = modulators (inhibitors or activators) of GTP binding to human Cdc42 wildtype. GST-Cdc42 beads, Bodipy-GTP binding, flow cytometry; actives lie on both sides. P60953. percent activity (GTP binding), % at 10 µM. AID 761. 190,000 tested, 0.2% active;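 active means percent activity GTP binding at least 20 points away from the 100% baseline, either down as inhibitor or up as activator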;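 further: median bead fluorescence of bound Bodipy-FL-GTP at 100 nM; 0% = excess unlabeled GTP control and 100% = no compound control; below 100% means less GTP binding so inhibitor and above means activator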
Target sequence (P60953 whole entry, looked up): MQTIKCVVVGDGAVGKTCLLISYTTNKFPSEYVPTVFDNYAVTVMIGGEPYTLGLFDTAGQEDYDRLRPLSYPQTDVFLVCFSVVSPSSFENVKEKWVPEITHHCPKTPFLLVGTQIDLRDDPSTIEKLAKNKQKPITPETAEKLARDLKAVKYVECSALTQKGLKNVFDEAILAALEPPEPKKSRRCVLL
Rac1 wt modul = alters GTP binding to wildtype human Rac1 | GST-Rac1 beads, fluorescent GTP binding, flow cytometry; actives lie on both sides; 0 = cold GTP competed, 100 = untreated | 190,000 tested, 0.27% active | P63000 | GTP binding activity (% of control), % at 10 µM;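 active means GTP binding activity at least 20 points away from the 100% control level, either lower or higher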
Rab2 wt GTP = changes GTP binding to wildtype dog Rab2A, up or down. 190,000 tested, 0.19% active. GST-Rab2 wt beads, Bodipy-GTP binding, flow cytometry. P61105. AID 760. GTP binding activity, % at 10 µM;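 active means GTP binding activity at least 20 points away from 100%, either lowered or raised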;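 further: 0% = beads with excess unlabeled GTP and 100% = no-compound control corrected for plate trend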
Starred values were filed as active, the others as inactive; [ ] = remark or other dose. Compounds with a hit are over-represented: about 0.37% of the library has one in this group of screens.

SMILES	Rac1 act GTP bind	Rab7 wt GTP bind	HRas wt GTP bind	Cdc42 wt	Rac1 wt modul	Rab2 wt GTP
COc1cc(C(=O)OCC(=O)Nc2ccc3c(c2)OC(F)(F)O3)ccc1OCc1c(C)noc1C	37*	28*	43*	34*	39*	40*
COc1cccc(NC(=O)NCCCN2CCN(c3ccc(F)cc3)CC2)c1	100	76*	98	100	99	98
CCCC1=NN(C(=O)Cc2ccc(OC)cc2)C(O)(C(F)(F)F)C1 (stereo unspecified)	96	100	97	99	100	96
O=C(CCl)Nc1ccccc1C(=O)c1ccccc1	97	97	98	96	98	98
CCOC(=O)Cc1csc(NC(=O)CSc2nc(-c3ccccc3)c(C#N)c(=O)[nH]2)n1	79*	86	84	84	88	85
O=C(CSc1ccccc1C(=O)NCc1ccccc1)NC1CCCCCCC1	96	99	95	95	96	97
COc1ccc(-c2cc(=O)c3c(O)c(OC)c(O)cc3o2)cc1	90	100	88	86	85	88
Cc1ccc(-c2ccc(/C=C(\C#N)C(=O)Nc3cc(C)nn3-c3ccccc3)o2)cc1	120*[activator]	107	127*[activator]	101	97	109
O=S(=O)([N-]c1nc2ccccc2nc1-[n+]1ccc(-c2ccncc2)cc1)c1ccccc1	96	93	91	94	95	94
COc1ccc(OCc2nc3c4cc(OC)c(OC)cc4nc(=S)n3[nH]2)cc1	89	90	82	87	77*	83
O=c1c2ccc([N+](=O)[O-])cc2ncn1CCOc1ccccc1	87	95	81	84	76*	79*
Cc1ccccc1Nc1nc(NCc2ccco2)c2ccccc2n1	98	99	102	100	100	101
Cc1[nH]nc2c1C(c1cccs1)C1=C(CC(C)(C)CC1=O)N2 (stereo unspecified)	92	107	98	96	99	98
O=C(Nc1ccc2nc(-c3cccs3)[nH]c2c1)c1cccs1	86	94	75*	75*	76*	77*
O=C(COC(=O)/C=C/c1cccc([N+](=O)[O-])c1)NCc1ccc2c(c1)OCO2	79*	98	88	82	85	82
COc1ccc(/C=C2\CCCC3C2=NN(C(=O)c2scnc2C)C3c2ccc(OC)c(OC)c2)cc1OC (stereo unspecified)	85	88	67*	66*	81	66*
O=C(CCc1ccccn1)N1CCCC(CNS(=O)(=O)c2cccs2)C1 (stereo unspecified)	53*	62*	60*	61*	54*	62*
Cc1c(C(=O)N2CCOCC2)oc2ccc(S(=O)(=O)N3CCCC3)cc12	100	100	103	102	103	103
COC(=O)c1ccc(COc2ccc(/C=C(\C#N)c3nc4ccccc4[nH]3)cc2OC)o1	98	99	99	101	102	101
Cc1nc2nc(SCC(=O)NCCN3CCOCC3)nn2c(C)c1Cc1ccccc1	100	100	100	99	103	100
COc1cccc(C2CC(c3ccccc3)Nc3ncnn32)c1 (stereo unspecified)	102	98	103	113	123*[activator]	106
CCOC(=O)c1cnc(SCc2ccc(C)cc2)nc1N	104	101	103	107	120*[activator]	105
COc1ccc(/C=C/C(=O)Oc2cccc(/C=N/NC(=O)COc3c(C)cccc3C)c2)cc1	94	100	104	102	104	94
CCC(/C=C1\Sc2ccc(OC)cc2N1CCO)=C\c1sc2ccc(OC)cc2[n+]1CCO	89	90	78*	82	87	80
Cc1noc(C)c1COc1cccc(C(=O)NCc2ccccc2Cl)c1	74*	67*	52*	71*	72*	69*
COc1cc(/C=C(/C#N)c2nc3ccccc3[nH]2)ccc1OCc1ccc(C(=O)O)o1	87	94	78*	78*	85	77*
CC(C)CCNC(=O)Cc1ccc(Nc2nc(=S)[nH]c3ccccc23)cc1	89	96	75*	80	73*	75*
COc1ccccc1OCCn1cc(C#N)c2ccccc21	97	97	100	103	107	103

Source: PubChem BioAssay
